Reference: PubChem BioAssay (EPA / NIEHS)
“And” between values parts separate entries of the source, which are not always exact repeats. Identical values can stand only once. Results filed as inconclusive are left out. More than one record can exist for a structure, and the calls need not agree. The source made the active and inactive calls. How the source made its calls: active means hit-call score of the fitted dose curve at least 0.9, where 1 is the maximum; inconclusive means response in the unintended direction; inactive means score below 0.9.

How the values were obtained:
[1] = ATG_XTT_Cytotoxicity: Cytotoxicity Assessment in the Attagene TRANS-FACTORIAL HepG2 Assay (AID 2283584);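 on AC50: cells exposed to compound for 24 h before reading; active means loss of viability signal versus DMSO baseline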
Method in brief: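 Viability endpoint from XTT after 24 h chemical exposure of reporter-transfected human HepG2 liver cells; signal loss fitted relative to DMSO negative control.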

[2] = TOX21_p53_BLA_p2_viability: Viability Assessment in the Tox21 HCT-116 p53 Agonism Beta-lactamase Assay, Phase 2 (AID 2283591);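 further: compound exposure lasted 16 h at 37 °C; actives lower the ATP signal meaning cytotoxicity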
Method in brief: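 HCT116 p53-bla cells, 4000/well, dosed after 5 h plating (217-fold dilution of DMSO stocks) and incubated 16 h at 37C. Viability taken as cellular ATP by CellTiter-Glo luminescence after 30 min RT; signal loss marks cytotoxicity.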

[3] = target: Cellular tumor antigen p53 (Homo sapiens) (UniProt P04637); experiment: TOX21_p53_BLA_p2_ratio: Tox21 HCT-116 p53 Agonism Beta-lactamase Assay, Ratio, Phase 2 (AID 2283592)
Method in brief: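 Read-out is the blue/green (460/530 nm, 405 nm excitation) ratio after 2 h CCF4-AM loading, fitted as gain versus DMSO. Compounds, pinned at 217-fold dilution from DMSO stocks, stayed 16 h on HCT-116 beta-lactamase reporter cells seeded 5 h earlier.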

[4] = TOX21_p53_BLA_p3_viability: Viability Assessment in the Tox21 HCT-116 p53 Agonism Beta-lactamase Assay, Phase 3 (AID 2283593);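 further: cells exposed to compound for 16 h before reading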
Method in brief: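 HCT116 cells, 4000/well, dosed 5 h after plating by pin transfer (217-fold dilution from DMSO stock) and incubated 16 h at 37C, 5% CO2. Viability read as ATP luminescence with CellTiter-Glo after 30 min at room temperature.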

[5] = target: Cellular tumor antigen p53 (Homo sapiens) (UniProt P04637); experiment: TOX21_p53_BLA_p3_ratio: Tox21 HCT-116 p53 Agonism Beta-lactamase Assay, Ratio, Phase 3 (AID 2283596)
Method in brief: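 Cells were seeded at 4000/well, rested 5 h at 37C, then dosed with DMSO compound solutions (217-fold dilution) for 16 h. CCF4-AM substrate was loaded for 2 h at room temperature, and the 460/530 nm emission ratio was fitted for gain of signal versus DMSO.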

[6] = TOX21_p53_BLA_p5_viability: Viability Assessment in the Tox21 HCT-116 p53 Agonism Beta-lactamase Assay, Phase 5 (AID 2283600)
Method in brief: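 Viability came from CellTiter-Glo ATP luminescence, read after 30 min at room temperature. Before this, HCT-116 p53-bla cells (4000/well) had 16 hours of compound exposure at 37C, with DMSO stocks diluted 217-fold on transfer.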

[7] = target: Cellular tumor antigen p53 (Homo sapiens) (UniProt P04637); experiment: TOX21_p53_BLA_p4_ratio: Tox21 HCT-116 p53 Agonism Beta-lactamase Assay, Ratio, Phase 4 (AID 2283601)
Method in brief: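 HCT-116 p53 beta-lactamase reporter cells (4000/well) preincubated 5 h, then compound (217-fold dilution of DMSO stock) for 16 h at 37C. CCF4-AM substrate added 2 h at room temperature; 460/530 nm emission ratio fitted upward versus DMSO.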

[8] = target: Cellular tumor antigen p53 (Homo sapiens) (UniProt P04637); experiment: TOX21_p53_BLA_p5_ratio: Tox21 HCT-116 p53 Agonism Beta-lactamase Assay, Ratio, Phase 5 (AID 2283599)
Method in brief: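 HCT-116 p53-bla cells (4000/well) plated 5 h, dosed with compound (217-fold DMSO dilution) for 16 h at 37 C; CCF4-AM substrate 2 h at room temperature. Activity is the 460/530 nm emission ratio (405 nm excitation), fitted in gain-of-signal direction versus DMSO.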

[9] = TOX21_p53_BLA_p4_viability: Viability Assessment in the Tox21 HCT-116 p53 Agonism Beta-lactamase Assay, Phase 4 (AID 2283597);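 further: hits lower the luminescence signal meaning cytotoxicity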
Method in brief: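 Cytotoxicity as reduced cellular ATP (CellTiter-Glo luminescence, 30 min room temperature), measured in the same wells following the CCF4 FRET p53 reading. Human HCT-116 cells received compounds in DMSO (217-fold dilution) for 16 h.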

Measured: AC50

Chain of Cellular tumor antigen p53 (Homo sapiens) (P04637 whole entry, looked up): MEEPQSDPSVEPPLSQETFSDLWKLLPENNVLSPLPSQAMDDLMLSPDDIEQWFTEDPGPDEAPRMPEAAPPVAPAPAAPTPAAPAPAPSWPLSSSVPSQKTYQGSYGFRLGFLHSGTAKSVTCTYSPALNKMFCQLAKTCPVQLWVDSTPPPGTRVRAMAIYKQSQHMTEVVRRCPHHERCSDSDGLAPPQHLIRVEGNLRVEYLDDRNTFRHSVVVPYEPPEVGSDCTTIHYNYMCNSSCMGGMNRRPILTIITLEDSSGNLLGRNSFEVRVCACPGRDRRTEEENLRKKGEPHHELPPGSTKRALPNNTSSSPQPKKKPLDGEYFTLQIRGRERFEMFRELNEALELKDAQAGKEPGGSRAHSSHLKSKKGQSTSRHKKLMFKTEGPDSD

COP(=S)(OC)Oc1cc(Cl)c(I)cc1Cl
active: [1] 157 µM | [3] 73.9 µM | [5] 75.1 µM | [7] 87.3 µM
inactive: [2] | [4] | [6]

O=C(NC(=O)c1c(F)cccc1F)Nc1cc(Cl)c(Oc2ncc(C(F)(F)F)cc2Cl)c(Cl)c1
active: [3] 6.18 µM | [7] 15.6 µM
not listed: [8] | [9]
inactive: all other assays above

CCOP(=S)(OCC)Oc1ccc(Cl)cc1Cl
not listed: [9]
inactive: all other assays above

Brc1ccc(Br)cc1
not listed: [8] | [9]
inactive: all other assays above

O=C1C[C@@H]2OCC=C3CN4CC[C@]56c7ccccc7N1[C@H]5[C@H]2[C@H]3C[C@H]46
not listed: [8] | [9]
inactive: all other assays above

CC(C)CC(C)(c1ccc(O)cc1)c1ccc(O)cc1
active: [1] 25.9 µM | [2] 23.7 µM and 75.4 µM | [3] 41.7 µM and 71.7 µM | [4] 57.9 µM and 73.5 µM | [5] 45.2 µM and 86.9 µM | [9] 18.6 µM and 46.2 µM | [6] 71.2 µM and 81.4 µM | [7] 40.9 µM and 55 µM

O=[N+]([O-])c1ccccc1O
not listed: [5] | [8] | [9]
inactive: all other assays above

COC(=O)Nc1cccc(OC(=O)Nc2cccc(C)c2)c1
not listed: [7] | [8] | [9]
inactive: all other assays above

N#CCC#N
not listed: [4] | [9]
inactive: all other assays above

CC(C)(C)c1cc([N+](=O)[O-])cc(C(C)(C)C)c1O
active: [2] 46.1 µM | [3] 3.81 µM | [5] 4.47 µM | [7] 46.1 µM
not listed: [9]
inactive: all other assays above

O=[N+]([O-])c1c2ccccc2cc2ccccc12
inactive: all assays above

CCOC(=O)CC(=O)CCl
active: [5] 77.9 µM
not listed: [6] | [9]
inactive: all other assays above

O=C(O)c1cc(I)cc(I)c1I
not listed: [5] | [8]
inactive: all other assays above

CCOP(=S)(OCC)O/N=C(\C#N)c1ccccc1
not listed: [4] | [6]
inactive: all other assays above

O=NN1CCCCCCC1
not listed: [4] | [9]
inactive: all other assays above

CC(C)[C@@H](Nc1ccc(C(F)(F)F)cc1Cl)C(=O)OC(C#N)c1cccc(Oc2ccccc2)c1 (stereo partly drawn)
not listed: [7] | [9]
inactive: all other assays above

OC(c1ccc(Cl)cc1)(c1ccc(Cl)cc1)c1cccnc1
inactive: [4] | [5] | [6]
active: [1] 67.7 µM | [2] 46.1 µM | [3] 44.3 µM | [8] 72.5 µM | [7] 70.9 µM

CCC[CH2][Sn]([CH2]CCC)([CH2]CCC)[CH2]CCC
inactive: [3]
active: [1] 33.9 µM | [2] 30.1 µM | [4] 20.2 µM | [5] 29.6 µM | [9] 42.2 µM | [6] 41 µM | [7] 68.7 µM

C=CC(=O)[O][Sn]([CH2]CCC)([CH2]CCC)[CH2]CCC
active: [1] 1.09 µM | [2] 1.86 µM | [3] 13.5 µM | [4] 1.64 µM | [5] 13.6 µM | [9] 1.56 µM | [6] 1.82 µM | [7] 13.4 µM

N#CS
not listed: [8] | [9]
inactive: all other assays above

N#Cc1ccncc1
not listed: [4] | [9]
inactive: all other assays above

CCC(C)(C#N)N=NC(C)(C#N)CC (stereo not drawn)
inactive: [1] | [2] | [3] | [4] | [6]

Cc1cccc(C)c1NC(=O)CN1CCCC1=O
inactive: all assays above

CCOP(=S)(OCC)SCSc1cc(Cl)ccc1Cl
inactive: [1] | [2] | [3] | [4] | [6]

Cc1cc(-c2cc(C)c(N)c(C)c2)cc(C)c1N
not listed: [9]
inactive: all other assays above

Cc1cc(Cl)ccc1OCCCC(=O)O
not listed: [8]
inactive: all other assays above

Clc1cnc(Oc2ccc(Oc3ncc(Cl)cc3Cl)cc2)c(Cl)c1
not listed: [5] | [8]
inactive: all other assays above

CCCCOC(C)=O
not listed: [6] | [8] | [9]
inactive: all other assays above

CCC[N+](CCC)(CCC)CCC
not listed: [6] | [7] | [9]
inactive: all other assays above

CC(C)[C@H](C(=O)OC(C#N)c1cccc(Oc2ccccc2)c1)c1ccc(OC(F)F)cc1 (stereo partly drawn)
inactive: all assays above

C=CC(=O)OCC(COC(=O)C=C)(COC(=O)C=C)COC(=O)C=C
inactive: [3] | [5]
active: [1] 73.8 µM | [2] 16.6 µM | [4] 57.9 µM | [9] 13.3 µM | [6] 21.3 µM | [7] 46.1 µM

CN(N=O)C(N)=O
not listed: [6] | [9]
inactive: all other assays above

Cc1cc(SCc2sc(-c3ccc(C(F)(F)F)c(F)c3)nc2C)ccc1OCC(=O)O
inactive: [1]
active: [2] 15.2 µM | [3] 54.1 µM | [4] 35.3 µM | [5] 48.2 µM | [9] 11.9 µM | [8] 70.2 µM | [6] 40.6 µM | [7] 54.2 µM

CCOP(=O)(OCC)OC(=CCl)c1ccc(Cl)cc1Cl
not listed: [8] | [9]
inactive: all other assays above

O=S(=O)(c1ccc(Cl)cc1)c1cc(Cl)c(Cl)cc1Cl
not listed: [9]
inactive: all other assays above

CCCCCCCCCCCCCl
not listed: [2] | [8]
inactive: all other assays above

O=C(NC(=O)c1c(F)cccc1F)Nc1cc(Cl)c(OC(F)(F)C(F)C(F)(F)F)cc1Cl (stereo not drawn)
not listed: [2] | [8]
inactive: all other assays above

CC1(C)[C@H](/C=C2\CCSC2=O)[C@@H]1C(=O)OCc1coc(Cc2ccccc2)c1
active: [7] 69.3 µM
not listed: [2] | [9]
inactive: all other assays above

CN(C)[C@@H]1C(=O)C(C(N)=O)=C(O)[C@@]2(O)C(=O)C3=C(O)c4c(O)ccc(Cl)c4[C@@](C)(O)[C@H]3C[C@@H]12
inactive: [1] | [2] | [9] | [6]

Cc1cc(Cl)ccc1OC(C)C(=O)O (stereo not drawn)
not listed: [3] | [5]
inactive: all other assays above

CCOc1cc(C=O)ccc1O
not listed: [2]
inactive: all other assays above

CCOc1ccc(N)cc1
not listed: [2]
inactive: all other assays above

Cc1c([N+](=O)[O-])c(C)c([N+](=O)[O-])c(C(C)(C)C)c1[N+](=O)[O-]
inactive: [1] | [2] | [6] | [7]
active: [9] 42.5 µM

O=C(Nc1ccc(Br)cc1)c1cc(Br)cc(Br)c1O
inactive: [1] | [6] | [7]
active: [3] 1.15 µM and 272 nM and 3.12 µM | [4] 1.12 µM and 641 nM and 1.79 µM | [5] 255 nM and 198 nM and 1.8 µM | [8] 1.11 µM and 782 nM and 7.78 µM | [6] 9.14 µM | [7] 1.11 µM and 589 nM

Nc1ccc(-c2ccccc2)cc1
not listed: [2]
inactive: all other assays above

C#C[C@]1(O)CC[C@H]2[C@@H]3CCC4=CC(=O)CC[C@]4(C)[C@H]3CC[C@@]21C
not listed: [2]
inactive: all other assays above
